# According to the supplement of paper PMC11417369:
# ± gives the standard deviation of the averaged measurements. Over roughly 25,000 sequences, “ln(normalized median fluorescence intensity)” has its median near 8.6; the highest 2% begin near 10. The full list was thinned out, with the highest values kept by preference.
# Test system: PfAP2-EXP AP2 domain (GST-tagged)
# Assay: gcPBM binding intensity (ln(normalized median fluorescence intensity)); higher = stronger DNA binding
# Outline: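 Binding intensity values are the highest Masliner-normalised natural-log median intensity among replicate spots of either probe orientation. The binding step lasted 1 h in 1× PBS with 1% milk, 0.2 mg/ml BSA, 0.5% salmon testes DNA and 0.03% Triton X-100, using GST-tagged P. falciparum DNA-binding domains expressed in E. coli on an Agilent 4 × 180k array of primer-extended double-stranded 36-bp intergenic genomic probes plus negative controls. Alexa488 anti-GST antibody and a 488 nm scan detected bound protein.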
row,Sequence,gcPBM binding intensity (ln)
1,TACCTAAATAAATGGACACACACATATATATATATA [CACACA_site8407],10.1 ± 0.3
2,ATGTTTATTTATTTATGTACTTATATATTTATATAT [XGTACX_site7924],8.78 ± 0.34
3,ATATAATATTTCATGTGGACACATTTTATGATTGTA [XGTACX_site8770],8.74 ± 0.38
4,GGCATACACGAACACACACACACACGCACATATATA [CACACA_site6426],8.96 ± 0.52
5,AATAAAATAAGAAGCACACAAATATTATATATAAAA [CACACA_site3980],8.78 ± 0.42
6,AAACATATAAACATATGTACATATAAACATATATAC [XGTACX_site5026],8.64 ± 0.33
7,AAAATATATTCAACTTGTACATATATATATATATAT [XGTACX_site7629],10.3 ± 0.13
8,TATTATATATATGTTGACATATTTGTACACTCCACT [TGCATGCA_negctrl_site200],8.79 ± 0.61
9,GTGTAATATATTTTTCGTACATATTATATATATATA [XGTACX_site1675],9.8 ± 0.37
10,TATGATTTTTATATATGTACGTATGGTGTTTTACAA [XGTACX_site6100],8.8 ± 0.42
11,TAGAAAAAAATAGATGCATGCAATGAATGAATAATA [TGCATGCA_site14],10.3 ± 0.17
12,AAAAAAAAAAAAAGTACACACATACATATAAATATA [CACACA_site8533],8.48 ± 0.4
13,TTTTTTTTTTTTTTTTGTACATATTTTAATTTGTTT [XGTACX_site6297],8.05 ± 0.4
14,AATATTCAATATAAAGTGCATTATTGTGGACCTAAT,8.77 ± 0.099
15,AGGATATGCAGACACACACACATATATATATATATA [CACACA_site2201],10.3 ± 0.41
16,TATATATAAAGGTGTACACATATATATATATCTGTA [CACACA_site5311],8.45 ± 0.17
17,ATATATTTACTTAATACACACAAAAAAAAAAAAAAA [CACACA_site3657],8.21 ± 0.52
18,TAAATTTAGAAACACACACACATATATATATATATA [CACACA_site847],10.3 ± 0.4
19,ACAATTGAAGAAATACGTACATAAAGAAAAACTAGT [XGTACX_site820],9.16 ± 0.51
20,ATATATATATATATATGTACACACATCAATCATATT [XGTACX_site4005],10.2 ± 0.54
21,ATATATATATATATATGTACATACATACATAGAACT [XGTACX_site2214],10.4 ± 0.3
22,TCTTATCATTTTAAATCACACACATATATATATATA [CACACA_site8925],10.2 ± 0.16

row,Sequence,gcPBM binding intensity (ln)
1,TTTGGGATAAAACAAAGTACTAACAAAATATATAAT [XGTACX_site8240],8.85 ± 0.47
2,TCTTTCTTATATTTATATAATTATATTTATTTTATA [GTGCAC_negctrl_site300],8.74 ± 0.38
3,TATATATATTTATATGCATGTAATATATTTGTATTG [TGCATGCA_site323],8.71 ± 0.3
4,ATATAGAATGTTTACACACGCAATAAATATATATAT [CACACA_site217],9.27 ± 0.13
5,ATATATATAAATATATGTACTAATATATACATATAT [XGTACX_site2289],8.22 ± 0.092
6,CATATAAAAAGACACACACACACATATATATATATA [CACACA_site940],10.3 ± 0.18
7,AGGTAGTTCTGTATCACACACATATAAATATAAATA [CACACA_site7110],8.48 ± 0.4
8,CCATATACAACCATACGTACATATATATATATATAT [XGTACX_site8193],10.2 ± 0.2
9,TTTTTTTTGTAGAATTGTACTTATAAAATATATATA [XGTACX_site2116],8.19 ± 0.34
10,TATATATATTAATTTATTTATTTGTTTATTTATTTA [CACACA_negctrl_site185],8.41 ± 0.18
11,ATTTAGAAATATATTTGTACATATATATATATATAT [XGTACX_site7129],10.2 ± 0.35
12,ATTTATTTATTTATATGTACTTATATATGTATTTTC [XGTACX_site6269],8.85 ± 0.25
13,CATTCTACAATAAAAAGTACATATATATATTATATA [XGTACX_site921],8.43 ± 0.34
14,TTAATACTTTTTTCTGTACACACTTGATTTACTATA [CACACA_site2799],8.95 ± 0.44
15,CTGAAATTAACAAAAGTGCATAAAAATAAAAAATAT [GTGCAC_site9652],8.99 ± 0.29
16,AAAAAAATTAAACACACACACACATATATATATATA [CACACA_site4718],10.1 ± 0.25
17,ATATATATATTTACATGTACACATCTATATATAAAC [XGTACX_site5581],9.445 ± 0.049
18,ATTTCCTTGAATGTTGCATGCTGTATTTTAATTAAA [TGCATGCA_site280],9.88 ± 0.43
19,CATATACATACACATACACACATACAGACATACACA [CACACA_site6919],8.69 ± 0.37
20,AAAAAAAATATAATATGTACATATCTATATATCAAC [XGTACX_site4881],8.55 ± 0.38
21,AAAAAAAAAAGAAAAAGTACATACATACATATATAT [XGTACX_site6405],8.46 ± 0.36
22,TATATATCTATATATTGTACATATGTTTGTATGTGT [XGTACX_site7420],8.54 ± 0.29

row,Sequence,gcPBM binding intensity (ln)
1,TACAATTTTTTAAATGCACACAAAAGGAATAAATAA [CACACA_site8075],8.78 ± 0.16
2,TAAAAGGATACATATACACACATATATATATATATA [CACACA_site2791],10.2 ± 0.42
3,AGTATATATACACAAGGGGAATACATATACAAAATT [TGCATGCA_negctrl_site244],8.89 ± 0.39
4,AAACATAAGAAACACACACACATATATATATATATA [CACACA_site3642],10.1 ± 0.35
5,ATATATATTTATATATGTACATATTTTTGTGTATTT [XGTACX_site1183],8.55 ± 0.43
6,ATATATATATATATAGTGCAAATATCTTCTTTATAA,10.3 ± 0.3
7,CACAGATATATACATACACACATATATACACATATA [CACACA_site6323],8.58 ± 0.38
8,TACAAATATATATGCACACACATATATGTATATGTG [CACACA_site3075],8.65 ± 0.26
9,TGACCTGTTCAGGTAACACACATATAAACACATACA [CACACA_site4186],8.8 ± 0.43
10,GTAATTTTATATGGTTGTACATATATATATATATAT [XGTACX_site6659],10.2 ± 0.18
11,CCCCCCCACAGACACACACACATACATACCACATAT [CACACA_site2306],10.3 ± 0.014
12,ATTTTTTTTGTAAAAGTGCATATATATATATATATA,10.4 ± 0.35
13,ATATATATATATATATGTACATATACACATGTGTGC [XGTACX_site168],10.1 ± 0.33
14,AAAAAAAGGTAAAATTGTACATACGCACAAAAATAT [XGTACX_site2887],8.73 ± 0.33
15,CACACCCACCAACACACACACACACCCACCCATATA [CACACA_site366],8.61 ± 0.57
16,CACAAATAAATACATACACACATATATACTCATATA [CACACA_site4379],8.37 ± 0.49
17,GTCATATATAATTGTTGTACATTTTTATAATTATGT [XGTACX_site8091],8.86 ± 0.36
18,TACAATATAAAATACACACGCACACCGAAAAAAAAA [CACACA_site5865],8.53 ± 0.4
19,ATATATATATTAAATACACACATTTTTGATTAGGTT [CACACA_site3119],9.405 ± 0.078
20,TAAAAAAAAAAAAAAAGTACACACATACATATAAAT [XGTACX_site3752],8.61 ± 0.44
21,ATATATATATATATATGTACATATTTTTTATTTTAT [XGTACX_site5761],10.1 ± 0.5
22,TATATATATTTATGTACACACATATATACCTTTCAT [CACACA_site5479],8.74 ± 0.23
